Results filed as inconclusive are left out. Calls of active or inactive are those of the source. The calls were made as follows: active = hit-call score of the fitted dose curve at least 0.9, where 1 is the maximum; inconclusive = response in the unintended direction; inactive = score below 0.9.
Assays:
[1] = ACEA_AR_agonist_AUC_viability: ACEA Biosciences xCELLigence Real-Time Cell Analysis on Androgen Receptor Agonism for Viability (AID 2283775);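 as to AC50: viability read 80 hours after compound addition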
Summary of the method: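 Real-time impedance tracking of 22Rv1 growth, readings every 5 min for 5 h then hourly; area-under-curve viability endpoint at 80 hours, relative to DMSO. Compounds at eight concentrations, 1:4 steps, top 100 uM, n = 2.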

[2] = ACEA_AR_antagonist_AUC_viability: ACEA Biosciences xCELLigence Real-Time Cell Analysis on Androgen Receptor Antagonism for Viability (AID 2283776);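 also: hits lower the growth signal relative to DMSO meaning cytotoxicity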
Summary of the method: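 22Rv1 human prostate cancer cells were seeded on electrode plates, monitored overnight, then exposed to eight 1:4 dilutions from 100 uM final. Impedance-based growth kinetics at 80 h gave an AUC viability endpoint normalized to DMSO.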

[3] = ACEA_ER_AUC_viability: ACEA Biosciences xCELLigence Real-Time Cell Analysis on Estrogen Receptor Agonism for Viability (AID 2283782);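 also: continuous compound exposure with impedance area under curve over 80 h; hit means loss of impedance signal meaning reduced cell growth or viability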
Summary of the method: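 T47D cells preconditioned in phenol red-free RPMI with charcoal-stripped FBS, then dosed with 8-point 1:4 series from 100 uM (up to 0.5% DMSO). Impedance monitored up to ~80 h; area-under-curve loss versus DMSO taken as viability.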

[4] = STM_H9_NormalizedViability: Cytotoxicity Assessment at 120 hours in the Stemina devTOX quickPredict H9 human embryonic stem cell (hESC)-based Assay (AID 2283784)
Summary of the method: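 Pluripotent H9 cells dosed, fresh medium plus compound q24h → cell layer read by CellTiter-Fluor → RFU blank-corrected, normalized to DMSO 0.1% mean. Loss-of-signal fit, DMSO as baseline.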

AR (gene 367) [5] = biological target: AR (gene 367) (UniProt P10275); experiment: ACEA_AR_antagonist_80hr: ACEA Biosciences xCELLigence Real-Time Cell Analysis on Androgen Receptor Antagonism for Proliferation (AID 2283787);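 also: hits lower the impedance growth signal relative to DMSO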
Chain of AR (gene 367) (P10275 whole entry, looked up): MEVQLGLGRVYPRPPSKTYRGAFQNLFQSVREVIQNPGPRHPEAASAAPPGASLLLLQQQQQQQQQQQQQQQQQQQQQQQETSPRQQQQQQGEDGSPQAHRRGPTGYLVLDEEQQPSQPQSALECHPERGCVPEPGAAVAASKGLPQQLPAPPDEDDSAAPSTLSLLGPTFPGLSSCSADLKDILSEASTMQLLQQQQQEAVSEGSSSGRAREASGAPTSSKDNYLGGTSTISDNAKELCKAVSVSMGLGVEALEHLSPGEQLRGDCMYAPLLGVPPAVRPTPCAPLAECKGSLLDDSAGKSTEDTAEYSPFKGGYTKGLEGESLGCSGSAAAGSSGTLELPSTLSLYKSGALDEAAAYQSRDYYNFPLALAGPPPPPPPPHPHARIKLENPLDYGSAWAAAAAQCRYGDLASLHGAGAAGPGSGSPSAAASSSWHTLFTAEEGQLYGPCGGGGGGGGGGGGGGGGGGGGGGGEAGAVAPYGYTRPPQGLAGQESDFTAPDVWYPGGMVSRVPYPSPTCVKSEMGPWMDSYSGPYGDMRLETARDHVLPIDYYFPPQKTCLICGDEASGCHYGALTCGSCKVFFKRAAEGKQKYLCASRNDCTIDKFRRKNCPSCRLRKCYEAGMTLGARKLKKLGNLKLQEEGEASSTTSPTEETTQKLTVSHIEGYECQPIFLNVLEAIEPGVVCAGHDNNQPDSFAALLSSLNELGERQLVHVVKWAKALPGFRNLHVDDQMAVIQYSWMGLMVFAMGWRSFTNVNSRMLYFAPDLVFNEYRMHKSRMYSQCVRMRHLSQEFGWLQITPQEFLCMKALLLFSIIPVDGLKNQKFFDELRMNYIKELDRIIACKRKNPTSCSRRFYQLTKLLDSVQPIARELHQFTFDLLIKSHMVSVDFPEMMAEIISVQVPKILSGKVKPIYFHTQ
Summary of the method: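 22Rv1 cells in assay medium, growth tracked by electrical impedance; compounds eight-point 1:4 dilutions from 100 uM final, duplicate plates. Endpoint at 80 h; loss of signal versus DMSO.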

AR (gene 367) [6] = biological target: AR (gene 367) (UniProt P10275); experiment: ACEA_AR_agonist_80hr: ACEA Biosciences xCELLigence Real-Time Cell Analysis on Androgen Receptor Agonism for Proliferation (AID 2283783);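 also: hits increase impedance growth signal above DMSO baseline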
Summary of the method: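 Proliferation of 22Rv1 prostate cancer cells tracked by electrical impedance, endpoint taken at 80 hours after dosing. Eight-point 1:4 dilutions from 100 uM maximum final, duplicate; testosterone and MG132 as positive controls, assay media as negative.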

## CON=C(C(=O)OC)c1ccccc1CON=C(C)c1cccc(C(F)(F)F)c1
[1]
  AC50: 26.4 µM (active)
[2]
  AC50: 14.5 µM (active)
[3]
  AC50: 90.5 µM (active)
[4]
  outcome: inactive

## CCCCOC(=O)c1ccccc1C(=O)O
[1]
  outcome: inactive
[2]
  outcome: inactive
[3]
  outcome: inactive
AR (gene 367) [5]
  outcome: inactive

## CSc1nc(NC(C)C)nc(NC(C)C)n1
[1]
  outcome: inactive
[2]
  outcome: inactive
[3]
  outcome: inactive
[4]
  outcome: inactive

## CCOP(=O)(OCC)Oc1cc(C)nc(C(C)C)n1
[2]
  outcome: inactive
[3]
  outcome: inactive

## CNC(=O)ON=C(SC)C(=O)N(C)C
[1]
  outcome: inactive
[2]
  outcome: inactive
[3]
  AC50: 65.5 µM (active)
AR (gene 367) [6]
  outcome: inactive
AR (gene 367) [5]
  outcome: inactive

## CCc1cccc(CC)c1N(COC)C(=O)CCl
[1]
  AC50: 50 µM (active)
[2]
  AC50: 50 µM (active)
[3]
  outcome: inactive
AR (gene 367) [5]
  AC50: 63.9 µM (active)
